Experimental data taken from ChEMBL document CHEMBL2218924, “A broad activity screen in support of a chemogenomic map for kinase signalling research and drug discovery” (Biochem J, 2013).

Columns and labels:
[1] = biological target: T1, Mitogen-activated protein kinase kinase kinase 7 (Homo sapiens) (UniProt O43318); details: at 1 µM
T1 sequence (whole entry): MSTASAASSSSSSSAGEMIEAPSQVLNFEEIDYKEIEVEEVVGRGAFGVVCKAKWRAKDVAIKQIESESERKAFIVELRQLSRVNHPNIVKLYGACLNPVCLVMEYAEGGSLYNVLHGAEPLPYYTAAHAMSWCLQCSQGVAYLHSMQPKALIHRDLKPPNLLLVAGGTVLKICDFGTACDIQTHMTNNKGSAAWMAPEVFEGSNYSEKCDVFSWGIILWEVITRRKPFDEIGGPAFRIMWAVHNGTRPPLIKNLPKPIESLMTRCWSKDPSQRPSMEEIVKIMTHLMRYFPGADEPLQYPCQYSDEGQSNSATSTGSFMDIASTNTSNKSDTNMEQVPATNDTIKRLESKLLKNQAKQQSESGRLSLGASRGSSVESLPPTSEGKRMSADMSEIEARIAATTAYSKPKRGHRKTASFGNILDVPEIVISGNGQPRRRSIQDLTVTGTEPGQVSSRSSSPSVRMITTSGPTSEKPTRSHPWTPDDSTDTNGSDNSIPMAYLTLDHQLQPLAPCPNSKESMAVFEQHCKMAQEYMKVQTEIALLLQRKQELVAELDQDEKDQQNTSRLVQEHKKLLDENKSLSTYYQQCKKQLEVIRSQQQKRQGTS

[2] = biological target: T1, Mitogen-activated protein kinase kinase kinase 7 (Homo sapiens); details: at 10 µM
[3] = biological target: T2, Serine/threonine-protein kinase TAO1 (Homo sapiens) (UniProt Q7L7X3); details: at 1 µM
T2 sequence (whole entry): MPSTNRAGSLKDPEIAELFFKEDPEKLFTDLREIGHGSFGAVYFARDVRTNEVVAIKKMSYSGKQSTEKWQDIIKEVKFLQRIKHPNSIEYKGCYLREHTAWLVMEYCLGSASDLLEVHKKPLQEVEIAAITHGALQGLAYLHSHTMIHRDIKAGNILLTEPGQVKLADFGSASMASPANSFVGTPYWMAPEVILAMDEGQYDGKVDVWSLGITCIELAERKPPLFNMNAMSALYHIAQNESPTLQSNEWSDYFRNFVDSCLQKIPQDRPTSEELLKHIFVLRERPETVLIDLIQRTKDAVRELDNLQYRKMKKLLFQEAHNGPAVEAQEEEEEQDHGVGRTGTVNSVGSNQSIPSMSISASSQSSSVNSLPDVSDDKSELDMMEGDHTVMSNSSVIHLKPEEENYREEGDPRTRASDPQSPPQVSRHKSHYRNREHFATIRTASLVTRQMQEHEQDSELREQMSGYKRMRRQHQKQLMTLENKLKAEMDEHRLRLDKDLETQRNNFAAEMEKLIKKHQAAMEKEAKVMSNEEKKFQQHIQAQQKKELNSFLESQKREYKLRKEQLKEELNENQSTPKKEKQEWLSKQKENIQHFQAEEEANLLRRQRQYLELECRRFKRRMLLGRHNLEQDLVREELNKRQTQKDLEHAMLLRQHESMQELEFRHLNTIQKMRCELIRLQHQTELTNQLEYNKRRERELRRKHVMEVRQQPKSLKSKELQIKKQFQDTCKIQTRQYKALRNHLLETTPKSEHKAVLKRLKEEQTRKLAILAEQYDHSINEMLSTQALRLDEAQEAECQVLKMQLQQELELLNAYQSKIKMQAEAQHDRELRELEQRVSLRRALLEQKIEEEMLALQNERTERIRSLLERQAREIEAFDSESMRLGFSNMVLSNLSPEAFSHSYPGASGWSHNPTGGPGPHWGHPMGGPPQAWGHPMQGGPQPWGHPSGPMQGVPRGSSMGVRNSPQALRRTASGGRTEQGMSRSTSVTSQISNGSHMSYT

[4] = biological target: T2, Serine/threonine-protein kinase TAO1 (Homo sapiens); details: at 10 µM
[5] = biological target: T3, Serine/threonine-protein kinase TAO3 (Homo sapiens) (UniProt Q9H2K8); details: at 1 µM
T3 sequence (whole entry): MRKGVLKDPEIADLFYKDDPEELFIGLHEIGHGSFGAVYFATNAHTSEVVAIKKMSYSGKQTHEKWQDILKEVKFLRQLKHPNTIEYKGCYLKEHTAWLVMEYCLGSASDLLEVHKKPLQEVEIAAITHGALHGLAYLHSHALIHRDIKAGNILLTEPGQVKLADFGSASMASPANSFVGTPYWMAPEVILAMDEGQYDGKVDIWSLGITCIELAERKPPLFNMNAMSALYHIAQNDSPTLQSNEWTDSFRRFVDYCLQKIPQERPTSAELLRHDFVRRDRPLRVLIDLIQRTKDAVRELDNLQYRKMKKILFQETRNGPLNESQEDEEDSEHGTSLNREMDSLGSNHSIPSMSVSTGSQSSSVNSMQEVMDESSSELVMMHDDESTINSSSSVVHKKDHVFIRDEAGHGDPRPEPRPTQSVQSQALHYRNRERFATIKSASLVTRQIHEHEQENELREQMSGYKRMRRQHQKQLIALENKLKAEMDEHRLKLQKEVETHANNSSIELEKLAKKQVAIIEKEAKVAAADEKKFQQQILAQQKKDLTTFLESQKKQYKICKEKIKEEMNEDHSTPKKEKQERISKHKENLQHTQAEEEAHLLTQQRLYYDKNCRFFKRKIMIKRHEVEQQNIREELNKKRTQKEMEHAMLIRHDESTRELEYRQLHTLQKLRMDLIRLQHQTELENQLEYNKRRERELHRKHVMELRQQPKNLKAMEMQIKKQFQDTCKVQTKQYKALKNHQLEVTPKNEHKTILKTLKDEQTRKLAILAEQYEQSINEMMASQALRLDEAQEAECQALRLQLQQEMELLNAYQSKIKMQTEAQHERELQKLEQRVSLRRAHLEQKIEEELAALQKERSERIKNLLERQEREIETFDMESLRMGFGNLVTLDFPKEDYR

[6] = biological target: T3, Serine/threonine-protein kinase TAO3 (Homo sapiens); details: at 10 µM
[7] = biological target: T4, Serine/threonine-protein kinase TBK1 (Homo sapiens) (UniProt Q9UHD2); details: at 1 µM
T4 sequence (whole entry): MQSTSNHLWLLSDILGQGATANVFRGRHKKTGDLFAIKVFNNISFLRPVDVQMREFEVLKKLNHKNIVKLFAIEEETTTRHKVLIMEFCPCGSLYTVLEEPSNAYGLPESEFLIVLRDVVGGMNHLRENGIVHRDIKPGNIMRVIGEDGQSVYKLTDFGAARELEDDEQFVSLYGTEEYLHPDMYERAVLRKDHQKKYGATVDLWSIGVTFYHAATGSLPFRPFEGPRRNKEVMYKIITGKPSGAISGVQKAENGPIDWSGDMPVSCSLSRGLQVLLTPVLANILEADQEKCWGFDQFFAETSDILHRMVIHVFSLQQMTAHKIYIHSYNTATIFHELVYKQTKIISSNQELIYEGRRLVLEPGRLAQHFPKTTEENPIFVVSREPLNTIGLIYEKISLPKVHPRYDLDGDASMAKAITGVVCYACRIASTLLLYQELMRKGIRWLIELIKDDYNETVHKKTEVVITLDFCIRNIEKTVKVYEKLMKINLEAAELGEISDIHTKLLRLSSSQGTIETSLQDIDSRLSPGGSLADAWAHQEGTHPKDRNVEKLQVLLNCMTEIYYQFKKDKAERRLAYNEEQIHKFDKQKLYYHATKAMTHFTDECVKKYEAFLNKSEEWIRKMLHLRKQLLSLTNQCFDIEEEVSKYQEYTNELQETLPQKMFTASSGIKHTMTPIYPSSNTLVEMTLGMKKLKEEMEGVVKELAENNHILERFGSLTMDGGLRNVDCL

[8] = biological target: T4, Serine/threonine-protein kinase TBK1 (Homo sapiens); details: at 10 µM
[9] = biological target: T5, Inhibitor of nuclear factor kappa-B kinase subunit alpha (Homo sapiens) (UniProt O15111); details: at 1 µM
T5 sequence (whole entry): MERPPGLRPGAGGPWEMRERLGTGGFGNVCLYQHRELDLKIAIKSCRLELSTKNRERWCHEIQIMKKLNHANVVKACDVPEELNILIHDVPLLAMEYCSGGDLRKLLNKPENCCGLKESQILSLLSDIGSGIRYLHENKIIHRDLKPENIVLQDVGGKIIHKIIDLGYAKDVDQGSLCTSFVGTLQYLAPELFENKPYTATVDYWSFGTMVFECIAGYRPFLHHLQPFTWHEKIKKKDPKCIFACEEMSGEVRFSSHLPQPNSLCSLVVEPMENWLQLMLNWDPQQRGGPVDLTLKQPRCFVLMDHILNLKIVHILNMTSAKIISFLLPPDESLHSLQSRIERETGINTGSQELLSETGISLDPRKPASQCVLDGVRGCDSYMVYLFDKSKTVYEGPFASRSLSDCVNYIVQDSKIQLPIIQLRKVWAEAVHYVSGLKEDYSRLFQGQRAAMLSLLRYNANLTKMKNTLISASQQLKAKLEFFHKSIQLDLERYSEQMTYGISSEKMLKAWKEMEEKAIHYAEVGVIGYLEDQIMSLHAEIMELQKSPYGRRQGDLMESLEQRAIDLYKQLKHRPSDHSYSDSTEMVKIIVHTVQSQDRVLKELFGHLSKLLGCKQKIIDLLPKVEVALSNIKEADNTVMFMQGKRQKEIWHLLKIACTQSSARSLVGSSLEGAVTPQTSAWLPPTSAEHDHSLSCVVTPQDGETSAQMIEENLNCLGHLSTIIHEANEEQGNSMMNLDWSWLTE

[10] = biological target: T5, Inhibitor of nuclear factor kappa-B kinase subunit alpha (Homo sapiens); details: at 10 µM
[11] = biological target: T6, Inhibitor of nuclear factor kappa-B kinase subunit beta (Homo sapiens) (UniProt O14920); details: at 10 µM
T6 sequence (whole entry): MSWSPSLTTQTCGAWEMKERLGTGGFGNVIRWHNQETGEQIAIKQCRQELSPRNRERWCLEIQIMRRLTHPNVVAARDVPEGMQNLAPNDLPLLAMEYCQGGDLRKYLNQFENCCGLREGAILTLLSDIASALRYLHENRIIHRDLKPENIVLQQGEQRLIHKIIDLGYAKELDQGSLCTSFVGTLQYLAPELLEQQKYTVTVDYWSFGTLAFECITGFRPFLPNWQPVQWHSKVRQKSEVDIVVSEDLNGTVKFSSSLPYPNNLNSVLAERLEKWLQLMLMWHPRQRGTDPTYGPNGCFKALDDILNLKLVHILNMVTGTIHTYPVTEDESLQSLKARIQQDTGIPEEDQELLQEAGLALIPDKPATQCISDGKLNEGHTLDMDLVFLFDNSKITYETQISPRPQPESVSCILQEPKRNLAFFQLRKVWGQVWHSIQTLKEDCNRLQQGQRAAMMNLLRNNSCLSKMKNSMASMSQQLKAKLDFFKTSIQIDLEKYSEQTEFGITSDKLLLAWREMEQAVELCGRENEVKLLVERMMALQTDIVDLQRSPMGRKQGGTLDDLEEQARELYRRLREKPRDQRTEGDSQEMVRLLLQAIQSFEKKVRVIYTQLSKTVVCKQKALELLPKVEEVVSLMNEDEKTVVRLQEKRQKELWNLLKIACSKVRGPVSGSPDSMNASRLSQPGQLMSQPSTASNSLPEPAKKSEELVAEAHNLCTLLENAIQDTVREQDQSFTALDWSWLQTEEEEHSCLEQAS

[12] = biological target: T7, Serine/threonine-protein kinase TAO2 (Homo sapiens) (UniProt Q9UL54); details: at 1 µM
T7 sequence (whole entry): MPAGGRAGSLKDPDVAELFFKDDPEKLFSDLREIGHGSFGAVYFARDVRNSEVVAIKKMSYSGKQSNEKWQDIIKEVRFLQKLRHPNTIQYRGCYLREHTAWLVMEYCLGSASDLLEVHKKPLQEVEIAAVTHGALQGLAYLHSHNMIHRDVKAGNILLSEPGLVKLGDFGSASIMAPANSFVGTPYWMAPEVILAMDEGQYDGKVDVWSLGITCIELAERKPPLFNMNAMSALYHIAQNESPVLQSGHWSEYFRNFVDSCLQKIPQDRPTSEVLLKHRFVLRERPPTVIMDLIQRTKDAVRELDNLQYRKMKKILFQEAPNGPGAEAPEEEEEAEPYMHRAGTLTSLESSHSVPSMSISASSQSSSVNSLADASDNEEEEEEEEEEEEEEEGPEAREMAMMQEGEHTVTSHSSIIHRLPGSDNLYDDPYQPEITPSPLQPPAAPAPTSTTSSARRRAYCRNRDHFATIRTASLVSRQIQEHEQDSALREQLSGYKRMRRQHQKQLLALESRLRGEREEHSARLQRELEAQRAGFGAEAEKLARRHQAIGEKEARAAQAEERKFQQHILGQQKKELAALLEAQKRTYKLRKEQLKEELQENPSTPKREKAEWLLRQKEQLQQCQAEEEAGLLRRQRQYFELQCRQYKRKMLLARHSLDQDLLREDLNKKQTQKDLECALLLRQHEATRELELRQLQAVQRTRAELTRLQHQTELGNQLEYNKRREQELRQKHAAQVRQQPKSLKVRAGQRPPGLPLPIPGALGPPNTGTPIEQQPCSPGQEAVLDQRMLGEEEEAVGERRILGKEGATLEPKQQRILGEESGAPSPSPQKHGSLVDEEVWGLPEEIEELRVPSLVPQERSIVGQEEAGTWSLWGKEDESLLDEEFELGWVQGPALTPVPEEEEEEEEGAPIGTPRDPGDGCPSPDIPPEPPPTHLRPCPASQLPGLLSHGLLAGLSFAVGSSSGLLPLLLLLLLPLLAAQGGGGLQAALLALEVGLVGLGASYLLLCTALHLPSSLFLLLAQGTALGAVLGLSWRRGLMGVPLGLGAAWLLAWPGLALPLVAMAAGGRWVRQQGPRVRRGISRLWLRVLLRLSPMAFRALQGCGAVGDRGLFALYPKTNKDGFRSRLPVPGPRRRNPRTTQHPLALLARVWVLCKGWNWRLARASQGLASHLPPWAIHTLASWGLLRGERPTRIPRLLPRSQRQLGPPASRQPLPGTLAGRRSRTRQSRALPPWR

[13] = biological target: T7, Serine/threonine-protein kinase TAO2 (Homo sapiens); details: at 10 µM
[14] = biological target: T6, Inhibitor of nuclear factor kappa-B kinase subunit beta (Homo sapiens); details: at 1 µM

SMILES | residual activity [1] [%] | residual activity [2] [%] | residual activity [3] [%] | residual activity [4] [%] | residual activity [5] [%] | residual activity [6] [%] | residual activity [7] [%] | residual activity [8] [%] | residual activity [9] [%] | residual activity [10] [%] | residual activity [11] [%] | residual activity [12] [%] | residual activity [13] [%] | residual activity [14] [%]
CC(C)(C)c1nc2c3ccc(F)cc3c3c(=O)[nH]ccc3c2[nH]1 | 44 | 62 | 56 | 24 | 68 | 73 | 15 | 3 | 52 | 32 | 27 | – | – | –
COc1cc2nccc(Oc3ccc(NC(=O)Nc4cc(C)on4)c(Cl)c3)c2cc1OC | – | – | – | 52 | 82 | 57 | 82 | 68 | – | – | 102 | 73 | 43 | 104
